# Measured values: ChEMBL document CHEMBL3988442, “University of Dundee, Small-Polar-MMV Screening Library” (2021)
# Screen size: about 48,000 compounds; about 13,000 (27%) showed an effect of 50% or more. Some of the results follow.
# Tested on: Wolbachia pipientis
# Assay: Anti-Wolbachia Cell-Based Screen
# Type: functional
# Design: scale not given: in the data most compounds retested in dose-response had high values
# Conditions: 5 µM
row,SMILES,Percent Effect [%]
1,Cc1nnc([C@@H]2CC[C@@H]3[C@@H](CCN3S(=O)(=O)C3CC3)O2)o1,10.23
2,c1cnnc(N2CCCC2CNCc2nc(C3CC3)no2)c1 (stereo not drawn),6.175
3,O=C1CCCN1Cc1nnn2c1CN(c1ncccn1)CCC2,-7.828
4,CCc1ncc2c(n1)CN(Cc1nc(-c3ccccn3)no1)CC2,1.522
5,CS(=O)(=O)NC1CCN(C(=O)c2cc3ccccc3s2)C1 (stereo not drawn),-26.49
6,CCN1CC2(CNCCN(C(=O)Nc3ccccc3)C2)CC1=O.O=C(O)C(F)(F)F (stereo not drawn),-17.66
7,COc1ccc(CN(Cc2cncn2C)CC2CCCO2)cc1OC.O=C(O)CC(O)(CC(=O)O)C(=O)O (stereo not drawn),-10.71
8,CCOCC(O)CN1CCN(C(=O)c2cc(F)ccc2C)CC1 (stereo not drawn),-5.879
9,Cc1ccc2c(c1)CN(C(=O)C1CCCCC1)C(CN(C)C)CO2.Cl (stereo not drawn),-7.003
10,CCNC(=O)c1ccc(CNCc2c(C)nn(C)c2N(C)C)cc1,0.7448
11,CC(C)NC(=O)CNC(C)COc1ccccc1 (stereo not drawn),2.359
12,CCc1ccc(-c2ncc3c(n2)N(C)CCN(CCN(C)C)C3=O)cc1,95.82
13,COCCNc1ccc(CC2CCCN(Cc3c[nH]cn3)C2)nn1 (stereo not drawn),98.89
14,Cc1nc(O)cc(CCNC(=O)c2ccc(CN3CCCCC3)cc2)n1,2.411
15,Cc1nc(NC2CCCCC2)cc(C2CCCNC2)n1.Cl (stereo not drawn),84.03
16,Cc1ccc(Cl)c2c1C1(NC(=O)c3cccnc3N1)C(=O)N2 (stereo not drawn),-5.673
17,Cc1ccc(C(=O)NS(=O)(=O)c2cccc3cnccc23)c(=O)[nH]1,-6.684
18,CC(Cc1ccco1)NS(=O)(=O)N1CCCCCC1 (stereo not drawn),-8.82
19,CC(C)(O)c1cc(CC2(NCC3CCCCC3)COC2)no1,-2.979
20,CC(C)(CNC(=O)Nc1cccc(-c2cccs2)c1)C(N)=O,3.927
21,COCC1c2c(cnn2CC2CC2)CCN1Cc1cccs1.O=C(O)C(F)(F)F.O=C(O)C(F)(F)F (stereo not drawn),-10.1
22,Cc1ccc(C2(O)CCN(C(=O)Cn3cc(C)c(=O)[nH]c3=O)CC2)nc1,116.3
23,CCC(C)c1csc(NC(=O)Cc2csc(-c3nnc[nH]3)n2)n1 (stereo not drawn),-13.2
24,CC(=O)N1CCC(c2cccc(Oc3ccccc3)n2)CC1,144.2
25,COc1cccc(C(C(=O)O)N2CCCN(c3ccnc(C)c3)CC2)c1 (stereo not drawn),11.66

row,SMILES,Percent Effect [%]
1,NC(=O)CN1CCCC1c1ccccc1Br (stereo not drawn),-4.067
2,CC(C#N)(NC(=O)Cn1cc(I)cn1)C1CC1 (stereo not drawn),6.618
3,CS(=O)(=O)CC(=O)N1C[C@H]2CCC[C@@]2(COCc2ccncc2)C1.O=C(O)C(F)(F)F,108.3
4,Cc1nnc(CSc2ccc(C(F)(F)F)cn2)o1,-11.49
5,O=C(O)C(F)(F)F.O=C(c1cccnc1)N1CCOC2(COCCN(c3cncnc3)C2)C1 (stereo not drawn),-2.912
6,Nc1cc(-c2c[nH]nc2C2CCCN2CCCc2ccccc2)ccn1 (stereo not drawn),114.8
7,CCS(=O)(=O)NCCCNC(=O)N(C)C(C)c1ccccn1 (stereo not drawn),-6.07
8,CN(CCN1CCCCC1)C(=O)c1cc(CN2CCOCC2)on1,7.335
9,CC(NC(=O)NCc1cccs1)c1ccc2c(c1)CCC(=O)N2 (stereo not drawn),122.7
10,CC1CN(C)CCN1C(=O)c1ccn(-c2cccc(F)c2)n1 (stereo not drawn),102.3
11,CC(c1nccs1)n1cc(-c2cc(CN3CCCCC3)cs2)nn1 (stereo not drawn),17.2
12,CS(=O)(=O)N1CC2(CCN(C3CCCCC3)CC2)Cc2ccccc21,114.5
13,CCn1cc(CN2CCC(CCC(=O)Nc3ccccc3Cl)CC2)cn1,5.103
14,CS(=O)(=O)N1CCN(C(=O)Cn2ccc3c(Cl)cccc32)CC1,10.52
15,CC(C)COc1cncc(NCc2nnc3ccccn23)n1,-11.09
16,O=C(NCc1ccccc1CO)C1COc2ccccc21 (stereo not drawn),-7.77
17,COc1ncccc1C(=O)N1CCCC1c1nc(-c2ccccc2)n[nH]1 (stereo not drawn),0.4619
18,CNC(=O)c1cccc(CCNS(C)(=O)=O)c1,-1.562
19,CC(=O)NCC(=O)N1CC[C@H](OCC2CC2)[C@@H]1Cc1cccnc1.O=C(O)C(F)(F)F,-17.55
20,Cc1cnc(C(=O)N2CCC3(CC2)C(=O)NCCN3CC(C)C)cn1,4.389
21,Cl.NCCc1cn(Cc2ccccn2)c2ccccc12,119.5
22,Cc1c(C(=O)N2CCCN(S(C)(=O)=O)CC2)cnn1C,116.6
23,Cc1cc(C)c2c(c1)C(NC(=O)CSCc1ccncc1)CCO2 (stereo not drawn),0.01106
24,CN(CC1CC1)c1ccc2ccc(C(=O)NCCc3ccccc3)cn12,99.05
25,CC(C)(C)NC(=O)NC(=O)CNC(C)(C)c1ccc2c(c1)OCCO2,3.102

row,SMILES,Percent Effect [%]
1,CC(=O)N1CCCC2(CN(Cc3ccccc3C(F)(F)F)CCO2)C1 (stereo not drawn),-3.341
2,COCc1cc(O)nc(C2CCCN(Cc3cccc(OC)c3)C2)n1 (stereo not drawn),123.8
3,CCCC(O)CN1CCC(=O)N(CC2CC2)Cc2cc3c(cc21)OCO3 (stereo not drawn),71.64
4,Cn1cccc1C(=O)N[C@@H]1CN(S(C)(=O)=O)[C@@H]2COC[C@@H]21,-0.3534
5,CC(C)c1nccn1C1CCCN(C(=O)c2cccc3c2OCO3)C1 (stereo not drawn),-5.15
6,CC(=O)c1ccc(C(=O)Nc2ccnc(N(C)C)n2)cc1,-0.9205
7,CC(C)COCc1cncc2c1CCN(C(=O)c1cscn1)C2.O=C(O)C(F)(F)F,82.53
8,CN(c1cccc2ccccc12)S(=O)(=O)c1cc(C(=O)O)cs1,-12.64
9,CCS(=O)(=O)Nc1ccc2c(c1)C1(CCOCC1)CN2C.O=C(O)C(F)(F)F,89.45
10,Cc1ccc(Cl)cc1NC(=O)Cn1cc(C(=O)O)ccc1=O,11.02
11,Cc1c[nH]nc1C1CCCCN1C(=O)CC1(O)CCCCC1 (stereo not drawn),121.5
12,Cc1nnc2n1CCN(C(=O)c1ccn(-c3cccc(F)c3)n1)C2,108.9
13,Cc1ccc(S(=O)(=O)NC[C@H]2OC[C@@H](NCc3ccccn3)[C@@H]2O)cc1,0.9418
14,CC1=Nc2c(c(=O)[nH]n2C2CCOCC2)C(c2cccc(Br)c2)S1 (stereo not drawn),2.755
15,O=C([C@H]1CCCO1)N1CCN(Cc2cccnc2)c2ncccc2C1,109.6
16,COc1ccc(CN2CCN(c3nccnc3OC)CC2=O)cc1,-6.7
17,Cc1cc(C(=O)Nc2ccc(OC3CCOCC3)c(C)c2)[nH]n1,-9.28
18,Cc1cc(C(=O)N2CCC3(CC2)C(=O)NCCN3CC(C)C)c(C)o1,4.806
19,CSCCC(O)C(=O)N1CCC(OCc2cccnc2)CC1 (stereo not drawn),-3.942
20,CNCC(=O)N1CCC(c2ccnc(Nc3ccc(C)cn3)n2)C1.Cl (stereo not drawn),-6.427
21,Cc1cnn(CCNCc2ccccc2OCc2cccnc2)c1,-3.699
22,O=C1CC2(CCN(Cc3ccc(C(F)(F)F)nc3)CC2)CN1,-10.7
23,Cc1nc(CN2C(=O)COC3(CCN(C(N)=O)CC3)C2C)cs1 (stereo not drawn),117.7
24,CS(=O)(=O)c1cccc(C(=O)NCC2Cc3ccccc3O2)c1 (stereo not drawn),-50.83
25,Cc1nccc([C@H]2C[C@@H]3CCN(S(=O)(=O)N(C)C)C[C@H]3O2)n1,-8.198

row,SMILES,Percent Effect [%]
1,CNC(=O)CN1CC[C@H]2CN(C(=O)c3ccoc3)C[C@H]2C1.O=C(O)C(F)(F)F,90.52
2,CCCNC(=O)c1ccc(S(=O)(=O)NCC2(COC)CCCC2)cc1,10.08
3,Cc1cc(C(=O)NCCc2cn3nc(C)sc3n2)c(C)o1,-4.861
4,CSc1ccc(CNc2n[nH]c(C)n2)cc1,110
5,CC(C)(C)OC(=O)NC1CCCN(Cc2cccc(O)c2)C1 (stereo not drawn),-3.79
6,CC(=O)c1cc(CN2C[C@@H](NS(=O)(=O)N(C)C)[C@H](C(C)C)C2)cs1,-2.035
7,Cc1cc(NC(=O)NCCc2ccc3c(c2)OCCO3)n(C)n1,-3.946
8,CCCc1nnsc1C(=O)NCC1CCN(c2ccccn2)CC1,-9.247
9,CC(C)c1nc2c(n1C)CCN(CC(=O)Nc1nccs1)C2,-1.818
10,O=C(CN1CCCC1Cn1cccn1)NC1CCN(C2CC2)CC1 (stereo not drawn),-5.086
11,CCN(C)c1ncnc2c1CCN(C(=O)c1ccsc1)CC2.O=C(O)C(F)(F)F,-2.544
12,O=C(COc1cccnc1)N1CCCC(n2cccn2)C1 (stereo not drawn),-8.892
13,Cc1cnc(N2CC[C@@H](N3CCOCC3)[C@@H]2Cc2ccncc2)nc1.O=C(O)C(F)(F)F.O=C(O)C(F)(F)F,-9.199
14,COc1ccc(S(=O)(=O)NCCC(O)c2cccs2)c(C)c1 (stereo not drawn),-2.091
15,NC(=O)CN1CCN(c2ccnc3c(F)ccc(F)c23)CC1,3.08
16,O=C(NCC1=CCCCC1)C(c1cccnc1)N1CCCC1 (stereo not drawn),4.63
17,Cc1csc(N2CCN(Cc3cnc(C)s3)CC2C)n1 (stereo not drawn),-7.074
18,COc1ccc([C@@H]2CN(C(=O)CCC(F)(F)F)C[C@H]2NC(C)=O)cc1,11.36
19,CN(Cc1cc(-c2ccncc2)no1)Cc1nccn1C,1.044
20,Cn1nccc1CN1CCCC(COc2ccccc2F)C1 (stereo not drawn),162.8
21,Cn1cc(Cl)cc1C(=O)N1CCN(Cc2ccsc2)CC1,-5.701
22,CC(C)NC(=O)CN(C)C1CCN(c2cnc3ccccc3n2)CC1,-13.33
23,CC1(C)CN(C(=O)NCCc2ccn(-c3ccccc3)n2)CCO1,-7.348
